Test results taken from PubChem BioAssay (Tox21).
Unmarked numbers belong to inactive results. Records with an inconclusive call do not appear. Entries that show only a call come without a potency. Calls of active or inactive are those of the source. Unless noted, calls follow the shape of the dose curve; as a rule, active = well fitted curve in the direction sought with a large enough effect in the repeat runs; inconclusive = weak or mixed curves; inactive = no such curve, though single readings can be large; an effect the other way counts as inactive or inconclusive.

Experiments:
[1] = qHTS assay to identify small molecule agonists of the hypoxia (HIF-1) signaling pathway (AID 1224846; active = well fitted activation curve with a large enough effect in the signal ratio in the repeat runs, not every such curve was filed as active; the % refers to the signal ratio)
How it was run: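 HRE-bla ME-180 cells (beta-lactamase reporter under hypoxia response element) were plated at 2,000 cells/well in medium with 0.5% dialyzed FBS, rested 5 hrs, then given compounds in DMSO for 17 hrs at 37C, 5% CO2. Reporter induction was read with CCF4-AM FRET substrate.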

[2] = qHTS assay to identify small molecule agonists of H2AX - cell viability counter screen (AID 1224847; calls by dose curve; also: nearly all actives have a fitted effect of over 30% in size; also: potency is read from the fitted curve at half-maximal effect)
How it was run: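 Wild-type CHO-K1 cells (10% FBS medium) were plated overnight at 37C, exposed to compounds at 15 concentrations for 3 hr at 37C (0.76% DMSO final), and viability was read as CellTiter-Glo luminescence after 30 min at room temperature.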

[3] = qHTS assay to identify small molecule antagonists of the estrogen related receptor (ERR) signaling pathway from Tox21 library (AID 1224848); also: nearly all actives have a fitted effect of over 50% in size; also: potency is read from the fitted curve at half-maximal effect
How it was run: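 Screening used an ERR reporter line supplied by NTP, exposed for 18 h at 37 C to library compounds delivered in DMSO. Signal was luciferase luminescence developed with ONE-Glo at room temperature for 30 min.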

[4] = qHTS assay to identify small molecule agonists of the estrogen related receptor (ERR) signaling pathway from Tox21 library (AID 1224849; calls by dose curve; also: nearly all actives have a fitted effect of over 15% in size); conditions: ERR reporter cell line, ONE-Glo luciferase, 18 h; at 92.4 µM (top of the series) unless noted
How it was run: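 ERR reporter cell line (NTP) seeded, rested 6 h at 37 C/5% CO2, then pinned with Tox21 compounds in DMSO. After 18 h at 37 C, ONE-Glo luciferase luminescence was read following 30 min at room temperature.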

[5] = qHTS RealTime-Glo MT Cell Viability Assay in HepG2 cells - 24 hour (AID 1224867); also: nearly all actives have a fitted effect of over 50% in size; also: potency is read from the fitted curve at half-maximal effect
How it was run: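 HepG2 cells were seeded at 600 cells/well together with NanoLuc luciferase and a cell-permeant prosubstrate, preincubated 5 h at 37 C/5% CO2, then pin-dosed with compounds in DMSO. Nonlytic luminescence from viable cells was read at each time point.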

[6] = A CellTox Green Cytotoxicity Assay to monitor cytotoxicity in HEK293 cells - 0 hour (AID 1224869); also: nearly all actives have a fitted effect of over 50% in size; also: potency is read from the fitted curve at half-maximal effect
How it was run: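 HEK293 cells premixed with CellTox Green dye were seeded at 600 cells/well and left 5 h at 37 C/5% CO2 before pin transfer of 23 nL compound in DMSO. Fluorescence from dye bound to dead-cell DNA was read during 40 h treatment.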

[7] = qHTS RealTime-Glo MT Cell Viability Assay in HepG2 cells - 40 hour (AID 1224870); also: nearly all actives have a fitted effect of over 50% in size; also: potency is read from the fitted curve at half-maximal effect
How it was run: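 HepG2 cells mixed with RealTime-Glo MT reagents (NanoLuc plus cell-permeant prosubstrate) were seeded at 600 cells/well, incubated 5 h at 37 C/5% CO2, then pinned with compounds in DMSO; nonlytic luminescence tracked viability during 40 h treatment.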

[8] = qHTS assay to identify small molecule agonists of H2AX (AID 1224845; active = well fitted activation curve with a large enough effect in the signal ratio in the repeat runs, not every such curve was filed as active; the % refers to the signal ratio; also: potency is read from the fitted curve at half-maximal effect)
How it was run: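 Wild-type CHO-K1 cells plated overnight, then exposed 3 hr at 37C to compounds at 15 concentrations (0.76% DMSO). Lysed, then HTRF anti-pH2AX(S139)-cryptate/anti-H2AX-d2 detection after 24 hr at room temperature; emissions 665 and 620 nm.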

[9] = qHTS RealTime-Glo MT Cell Viability Assay in HEK293 cells - 32 hour (AID 1224868); also: nearly all actives have a fitted effect of over 50% in size; also: potency is read from the fitted curve at half-maximal effect
How it was run: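 HEK293 cells were seeded at 600 cells/well together with NanoLuc luciferase and cell-permeant prosubstrate, preincubated 5 h at 37 C/5% CO2, then given compound in DMSO by pintool. Luminescence from viable-cell prosubstrate reduction was read repeatedly over 40 h.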

| SMILES | outcome [1] | Potency [2] | Potency [3] | activity change, positive = activation [4] | Potency [5] | Potency [6] | Potency [7] | Potency [8] | Potency [9] |
| --- | --- | --- | --- | --- | --- | --- | --- | --- | --- |
| CCOP(=S)(OCC)SCS(=O)(=O)CC | inactive | inactive | inactive | -5.31% | inactive | inactive | inactive | – | – |
| CSCCCN=C=S | – | inactive | inactive | -13.5% | inactive | inactive | inactive | inactive | – |
| CC(=[OH+])/C=C(/C)[O-].CC(=[OH+])/C=C(\C)[O-].CC(=[OH+])/C=C(\C)[O-].[Fe] | – | – | – | – | inactive | inactive | inactive | inactive | inactive |
| O=C(CCCN1CCC2(CC1)C(=O)NCN2c1ccccc1)c1ccc(F)cc1 | – | – | inactive | – | inactive | inactive | inactive | inactive | 9.52 µM (active) |
| O=C(CCl)C(Cl)Cl | – | – | 43.7 µM (active) | -73% | – | inactive | – | 40.5 µM (active) | 17.5 µM (active) |
| COc1ccc([N+](=O)[O-])cc1O | – | inactive | – | – | inactive | inactive | inactive | inactive | inactive |
| CC(C)Oc1cccc(NC(=O)c2ccccc2C(F)(F)F)c1 | – | – | 24.3 µM (active) | -38.3% | inactive | 43.6 µM (active) | inactive | inactive | 24.5 µM (active) |
| CCOC(=O)C1(c2ccccc2)CCN(CCC(C#N)(c2ccccc2)c2ccccc2)CC1 | – | inactive | – | – | inactive | inactive | inactive | inactive | inactive |
| O=[N+]([O-])c1cc([N+](=O)[O-])c2ccccc2c1 | – | inactive | – | -17.9% | – | – | inactive | inactive | inactive |
| N#CC(Cl)Cl | – | – | – | -30.9% | inactive | inactive | – | inactive | – |
| CC(C)OC(=O)C(O)(c1ccc(Cl)cc1)c1ccc(Cl)cc1 | – | 56.6 µM (active) | – | – | – | inactive | – | 80 µM (active) | – |
| COc1cc(C=O)cc2c1[C@H](COC(N)=O)[C@]1(OC(C)=O)ON2C[C@H]2[C@@H]1N2C(C)=O | – | – | 0.273 µM (active) | -41% | – | inactive | – | 63.5 µM (active) | – |
| c1ccc(OCC2CO2)cc1 (centres undefined) | – | inactive | – | – | inactive | inactive | inactive | inactive | inactive |
| COC(=O)N(C(=O)N1COC2(C(=O)OC)Cc3cc(Cl)ccc3C2=N1)c1ccc(OC(F)(F)F)cc1 (centres undefined) | – | – | 11.9 µM (active) | -49.3% [at 42.5 µM] | inactive | inactive | inactive | inactive | inactive |
| CC(C)[C@H](C(=O)O[C@H](C#N)c1cccc(Oc2ccccc2)c1)c1ccc(Cl)cc1 | – | inactive | – | – | inactive | inactive | inactive | inactive | – |
| N#Cc1c(-c2ccc(Cl)cc2)[nH]c(C(F)(F)F)c1Br | – | – | 0.344 µM (active) | -60.7% | inactive | inactive | inactive | inactive | 1.55 µM (active) |
| ClCc1ccccc1CCl | – | inactive | – | – | inactive | inactive | inactive | inactive | – |
| CCCCCCCCCBr | – | inactive | – | – | inactive | inactive | inactive | inactive | inactive |
| Nc1ccc(Sc2ccc(N)cc2)cc1 | inactive | inactive | inactive | 9.92% | inactive | inactive | – | – | inactive |
| Oc1ccc(C(=C(Cl)Cl)c2ccc(O)cc2)cc1 | – | – | 34.3 µM (active) | -44.3% | inactive | inactive | inactive | inactive | 43.6 µM (active) |
| N#CCCC(Br)(C#N)CBr (centres undefined) | – | 127 µM (active) | – | -45.2% | 38.9 µM (active) | inactive | 38.9 µM (active) | 35.7 µM (active) | – |
| CC(C)OC(=S)S | – | – | – | – | inactive | inactive | inactive | 35.7 µM (active) | – |
| Clc1ccc(Oc2ccccc2)cc1 | – | inactive | – | – | inactive | inactive | inactive | inactive | inactive |
| Fc1ccc(Oc2ccnc3cc(Cl)cc(Cl)c23)cc1 | – | – | – | – | inactive | inactive | inactive | inactive | – |
| CC(C)N1C(=O)N(c2ccccc2)CSC1=NC(C)(C)C | – | – | 34.4 µM (active) | -49.9% | inactive | inactive | inactive | inactive | 21.9 µM (active) |
| COc1ccc(OC)c(C=O)c1 | – | inactive | – | – | inactive | inactive | inactive | inactive | – |
| Clc1ccc(-c2ccc(Cl)c(Cl)c2Cl)c(Cl)c1Cl | – | – | inactive | 6.41% | inactive | inactive | inactive | inactive | – |
| O=CC(Br)(Br)Br | – | – | – | – | 48.8 µM (active) | inactive | 43.5 µM (active) | 31.8 µM (active) | 2.45 µM (active) |
| CCCCCCCCCCCCCC[P+](CCCCCC)(CCCCCC)CCCCCC (tested in a mixture with another compound) | – | 5.05 µM (active) | – | – | 30.9 µM (active) | inactive | 24.6 µM (active) | 17.9 µM (active) | 4.9 µM (active) |
